# How the values were obtained:
# Experiment in all cases: DAPPL (digital affinity profiling via proximity ligation, sequencing); 10 mM Tris-HCl pH 7.5, 50 mM NaCl, 1 mM DTT, 4% glycerol, room temperature, 30 min; GST-TFs on glutathione beads, 16-mer random dsDNA library, 0.1% formaldehyde crosslink after washing; high values mean tight binding
# ELK1 = biological target: T1, ELK1 (Homo sapiens, UniProt P19419 1-428); details: protein: recombinant; tags: N-terminal GST; dsDNA, one strand shown
# T1 sequence: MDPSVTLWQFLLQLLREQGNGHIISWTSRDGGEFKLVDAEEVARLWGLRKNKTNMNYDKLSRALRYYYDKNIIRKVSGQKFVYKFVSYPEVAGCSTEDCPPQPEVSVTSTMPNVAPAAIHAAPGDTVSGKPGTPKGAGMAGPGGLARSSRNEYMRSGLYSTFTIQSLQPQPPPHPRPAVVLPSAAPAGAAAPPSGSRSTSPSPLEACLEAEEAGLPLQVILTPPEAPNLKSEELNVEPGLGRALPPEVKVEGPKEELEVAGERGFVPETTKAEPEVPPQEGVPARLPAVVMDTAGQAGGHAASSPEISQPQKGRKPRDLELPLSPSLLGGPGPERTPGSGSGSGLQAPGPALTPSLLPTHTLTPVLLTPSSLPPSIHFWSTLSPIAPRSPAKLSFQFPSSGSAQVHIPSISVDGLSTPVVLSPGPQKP
# Procedure, shortened: (§1)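 After expression in yeast as GST fusions, human transcription factors were bound to glutathione beads, DNA-barcoded and mixed with a tag-only sample. The pools were incubated with 200 nmole of a 16-mer random double-stranded DNA library in Tris/NaCl/DTT/glycerol buffer (30 min, room temperature), washed and crosslinked with 0.1% formaldehyde. Proximity ligation with BsaI/T4 ligase ran for 1 h at 37 °C, before PCR amplification and sequencing on an Illumina NextSeq500. Binding signal is a hexamer's read frequency for a factor divided by its frequency for the tag-only sample.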
# ELF1 = ELF1 (Homo sapiens, UniProt P32519 1-619); details: protein: recombinant; tags: N-terminal GST; dsDNA, one strand shown
# Sequence of ELF1 (P32519 whole entry): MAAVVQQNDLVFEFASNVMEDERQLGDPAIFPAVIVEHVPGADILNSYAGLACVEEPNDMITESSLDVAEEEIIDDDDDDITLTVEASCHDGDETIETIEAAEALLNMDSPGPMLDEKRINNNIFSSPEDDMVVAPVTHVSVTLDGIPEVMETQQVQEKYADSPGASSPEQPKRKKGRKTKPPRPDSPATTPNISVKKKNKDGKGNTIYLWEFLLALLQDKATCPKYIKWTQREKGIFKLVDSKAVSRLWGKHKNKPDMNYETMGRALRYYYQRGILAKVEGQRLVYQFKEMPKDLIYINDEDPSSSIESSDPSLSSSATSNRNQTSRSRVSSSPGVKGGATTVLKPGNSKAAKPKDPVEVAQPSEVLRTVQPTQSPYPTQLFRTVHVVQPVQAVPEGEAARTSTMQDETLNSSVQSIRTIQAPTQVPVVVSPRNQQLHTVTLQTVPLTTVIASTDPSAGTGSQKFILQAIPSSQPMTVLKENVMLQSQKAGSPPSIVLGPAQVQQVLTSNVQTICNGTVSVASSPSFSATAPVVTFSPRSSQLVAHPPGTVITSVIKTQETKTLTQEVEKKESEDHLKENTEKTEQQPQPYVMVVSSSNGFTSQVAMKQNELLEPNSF
# Procedure, shortened: as §1
# SPIB = SPIB (Homo sapiens, UniProt Q01892 1-262); details: protein: recombinant; tags: N-terminal GST; dsDNA, one strand shown
# Sequence of SPIB (Q01892 whole entry): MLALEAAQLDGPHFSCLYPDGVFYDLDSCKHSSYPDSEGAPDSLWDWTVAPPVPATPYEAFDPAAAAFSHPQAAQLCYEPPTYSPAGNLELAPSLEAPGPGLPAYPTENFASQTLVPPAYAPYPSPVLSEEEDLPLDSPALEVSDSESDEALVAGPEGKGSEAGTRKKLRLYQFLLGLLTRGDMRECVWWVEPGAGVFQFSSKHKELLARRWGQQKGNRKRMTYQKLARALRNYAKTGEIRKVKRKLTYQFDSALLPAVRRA
# Procedure, shortened: as §1
# ELK3 = biological target: T2, ELK3 (Homo sapiens, UniProt P41970 1-407); details: protein: recombinant; tags: N-terminal GST; dsDNA, one strand shown
# T2 sequence: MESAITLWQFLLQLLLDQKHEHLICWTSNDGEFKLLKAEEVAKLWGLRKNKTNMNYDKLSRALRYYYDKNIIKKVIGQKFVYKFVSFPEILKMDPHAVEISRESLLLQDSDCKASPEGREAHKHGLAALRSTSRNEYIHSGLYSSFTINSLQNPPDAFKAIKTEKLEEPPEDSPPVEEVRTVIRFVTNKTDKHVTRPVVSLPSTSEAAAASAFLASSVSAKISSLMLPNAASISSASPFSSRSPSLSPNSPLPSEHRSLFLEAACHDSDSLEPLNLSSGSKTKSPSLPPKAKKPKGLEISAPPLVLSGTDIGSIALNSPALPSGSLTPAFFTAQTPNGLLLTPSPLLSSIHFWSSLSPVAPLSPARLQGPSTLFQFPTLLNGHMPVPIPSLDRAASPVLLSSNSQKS
# Procedure, shortened: as §1
# HSF1 = HSF1 (Homo sapiens, UniProt Q00613 1-529); details: protein: recombinant; tags: N-terminal GST; chain copies: 3; dsDNA, one strand shown
# Sequence of HSF1 (Q00613 whole entry): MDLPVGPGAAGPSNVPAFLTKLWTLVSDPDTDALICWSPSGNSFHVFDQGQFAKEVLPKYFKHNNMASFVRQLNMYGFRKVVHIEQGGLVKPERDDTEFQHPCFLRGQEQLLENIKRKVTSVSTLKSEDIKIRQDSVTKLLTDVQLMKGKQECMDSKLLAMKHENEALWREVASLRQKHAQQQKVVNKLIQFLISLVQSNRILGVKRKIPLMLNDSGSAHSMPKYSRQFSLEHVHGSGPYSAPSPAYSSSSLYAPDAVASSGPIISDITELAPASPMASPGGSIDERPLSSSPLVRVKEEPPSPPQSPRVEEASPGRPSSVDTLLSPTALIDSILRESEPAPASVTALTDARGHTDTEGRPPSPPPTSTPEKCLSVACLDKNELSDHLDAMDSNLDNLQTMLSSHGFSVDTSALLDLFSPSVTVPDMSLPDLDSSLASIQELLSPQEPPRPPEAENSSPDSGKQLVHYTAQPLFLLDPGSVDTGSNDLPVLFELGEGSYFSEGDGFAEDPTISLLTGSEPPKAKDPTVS
# Procedure, shortened: as §1
# SPIC = biological target: T3, SPIC (Homo sapiens, UniProt Q8N5J4 1-248); details: protein: recombinant; tags: N-terminal GST; dsDNA, one strand shown
# T3 sequence: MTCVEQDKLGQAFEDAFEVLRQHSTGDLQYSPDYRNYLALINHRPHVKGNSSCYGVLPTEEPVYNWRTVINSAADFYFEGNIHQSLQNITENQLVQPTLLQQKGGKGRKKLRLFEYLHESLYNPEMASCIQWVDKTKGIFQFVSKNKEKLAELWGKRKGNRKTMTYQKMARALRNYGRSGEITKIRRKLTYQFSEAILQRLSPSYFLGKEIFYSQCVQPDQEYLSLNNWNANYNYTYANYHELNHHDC
# Procedure, shortened: as §1
# ELF4 = ELF4 (Homo sapiens, UniProt Q99607 1-663); details: protein: recombinant; tags: N-terminal GST; dsDNA, one strand shown
# Sequence of ELF4 (Q99607 whole entry): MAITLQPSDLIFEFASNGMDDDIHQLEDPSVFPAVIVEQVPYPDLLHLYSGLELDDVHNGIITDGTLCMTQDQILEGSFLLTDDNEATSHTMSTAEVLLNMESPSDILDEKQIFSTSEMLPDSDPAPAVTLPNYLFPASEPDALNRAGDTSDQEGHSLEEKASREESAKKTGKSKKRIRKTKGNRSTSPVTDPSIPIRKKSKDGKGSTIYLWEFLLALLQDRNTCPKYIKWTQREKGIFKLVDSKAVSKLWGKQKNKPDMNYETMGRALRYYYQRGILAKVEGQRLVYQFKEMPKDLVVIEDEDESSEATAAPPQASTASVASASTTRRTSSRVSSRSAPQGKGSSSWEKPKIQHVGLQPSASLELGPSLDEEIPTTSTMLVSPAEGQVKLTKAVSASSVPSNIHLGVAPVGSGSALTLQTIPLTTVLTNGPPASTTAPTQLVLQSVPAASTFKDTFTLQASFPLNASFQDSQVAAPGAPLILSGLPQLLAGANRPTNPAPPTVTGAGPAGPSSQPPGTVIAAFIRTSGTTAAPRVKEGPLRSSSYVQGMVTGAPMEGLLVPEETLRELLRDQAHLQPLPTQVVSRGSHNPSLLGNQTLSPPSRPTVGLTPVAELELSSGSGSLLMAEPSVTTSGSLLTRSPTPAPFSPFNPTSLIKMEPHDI
# Procedure, shortened: as §1
# ETV2 = biological target: T4, ETV2 (Homo sapiens, UniProt O00321 1-342); details: protein: recombinant; tags: N-terminal GST; dsDNA, one strand shown
# T4 sequence: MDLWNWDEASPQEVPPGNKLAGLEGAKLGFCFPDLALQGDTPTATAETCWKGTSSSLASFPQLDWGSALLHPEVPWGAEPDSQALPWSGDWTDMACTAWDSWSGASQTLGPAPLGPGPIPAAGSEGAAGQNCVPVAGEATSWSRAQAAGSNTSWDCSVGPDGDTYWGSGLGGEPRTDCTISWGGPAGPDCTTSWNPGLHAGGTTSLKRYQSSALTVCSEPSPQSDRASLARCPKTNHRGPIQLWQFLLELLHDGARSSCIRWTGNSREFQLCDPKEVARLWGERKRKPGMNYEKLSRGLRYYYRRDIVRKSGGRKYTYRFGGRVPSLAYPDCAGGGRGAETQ
# Procedure, shortened: as §1
# ELF3 = biological target: T5, ELF3 (Homo sapiens, UniProt P78545 1-371); details: protein: recombinant; tags: N-terminal GST; dsDNA, one strand shown
# T5 sequence: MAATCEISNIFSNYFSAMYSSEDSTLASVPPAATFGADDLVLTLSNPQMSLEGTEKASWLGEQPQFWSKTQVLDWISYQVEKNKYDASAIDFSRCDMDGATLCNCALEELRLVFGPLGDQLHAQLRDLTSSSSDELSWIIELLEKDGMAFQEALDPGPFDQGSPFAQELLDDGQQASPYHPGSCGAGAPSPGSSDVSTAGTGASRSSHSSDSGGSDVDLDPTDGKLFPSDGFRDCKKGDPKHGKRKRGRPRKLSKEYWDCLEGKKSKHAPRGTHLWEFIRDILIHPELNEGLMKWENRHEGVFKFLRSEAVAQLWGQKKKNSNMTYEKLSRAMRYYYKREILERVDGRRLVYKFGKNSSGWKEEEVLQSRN
# Procedure, shortened: as §1
# ERF = biological target: T6, ERF (Homo sapiens, UniProt P50548 1-548); details: protein: recombinant; tags: N-terminal GST; dsDNA, one strand shown
# T6 sequence: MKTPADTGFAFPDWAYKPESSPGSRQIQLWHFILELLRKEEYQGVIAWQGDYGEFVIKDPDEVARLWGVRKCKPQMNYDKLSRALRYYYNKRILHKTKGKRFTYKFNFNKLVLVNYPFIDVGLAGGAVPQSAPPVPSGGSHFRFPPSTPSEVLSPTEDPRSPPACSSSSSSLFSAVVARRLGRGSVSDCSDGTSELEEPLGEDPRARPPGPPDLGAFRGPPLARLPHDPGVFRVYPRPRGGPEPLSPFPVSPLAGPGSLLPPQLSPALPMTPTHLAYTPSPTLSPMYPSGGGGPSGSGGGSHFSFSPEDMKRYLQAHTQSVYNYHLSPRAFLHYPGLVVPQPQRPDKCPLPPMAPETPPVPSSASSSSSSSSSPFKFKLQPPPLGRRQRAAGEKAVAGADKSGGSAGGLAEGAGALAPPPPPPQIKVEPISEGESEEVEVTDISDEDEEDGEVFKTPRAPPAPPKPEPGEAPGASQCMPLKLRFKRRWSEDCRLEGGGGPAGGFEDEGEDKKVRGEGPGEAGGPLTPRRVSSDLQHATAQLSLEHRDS
# Procedure, shortened: as §1
# ETV3L = biological target: T7, ETV3L (Homo sapiens, UniProt Q6ZN32 1-361); details: protein: recombinant; tags: N-terminal GST; dsDNA, one strand shown
# T7 sequence: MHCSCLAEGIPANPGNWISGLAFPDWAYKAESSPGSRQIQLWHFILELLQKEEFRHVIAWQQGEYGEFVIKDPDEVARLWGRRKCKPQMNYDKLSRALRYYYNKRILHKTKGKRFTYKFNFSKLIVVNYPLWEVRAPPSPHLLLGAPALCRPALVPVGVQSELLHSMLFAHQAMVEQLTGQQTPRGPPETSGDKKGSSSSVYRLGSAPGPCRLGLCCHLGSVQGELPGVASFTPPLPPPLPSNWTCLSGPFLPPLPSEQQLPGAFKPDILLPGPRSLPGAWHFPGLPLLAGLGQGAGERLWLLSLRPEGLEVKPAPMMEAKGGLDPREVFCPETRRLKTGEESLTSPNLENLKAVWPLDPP
# Procedure, shortened: as §1
# ETS2 = biological target: T8, ETS2 (Homo sapiens, UniProt P15036 1-469); details: protein: recombinant; tags: N-terminal GST; dsDNA, one strand shown
# T8 sequence: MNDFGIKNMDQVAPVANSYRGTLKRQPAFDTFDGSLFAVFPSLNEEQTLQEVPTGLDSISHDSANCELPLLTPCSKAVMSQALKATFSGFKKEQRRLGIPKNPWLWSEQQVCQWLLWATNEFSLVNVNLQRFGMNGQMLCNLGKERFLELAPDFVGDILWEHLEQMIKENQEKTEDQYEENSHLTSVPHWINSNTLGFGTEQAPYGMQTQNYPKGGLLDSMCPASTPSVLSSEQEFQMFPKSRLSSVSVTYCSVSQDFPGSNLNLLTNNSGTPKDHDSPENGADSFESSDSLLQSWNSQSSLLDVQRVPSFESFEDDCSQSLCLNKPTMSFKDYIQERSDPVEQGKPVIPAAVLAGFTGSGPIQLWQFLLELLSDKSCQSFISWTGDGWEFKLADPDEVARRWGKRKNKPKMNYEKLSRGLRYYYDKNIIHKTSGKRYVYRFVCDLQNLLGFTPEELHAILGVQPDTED
# Procedure, shortened: as §1
# EHF = biological target: T9, EHF (Homo sapiens, UniProt Q9NZC4 1-300); details: protein: recombinant; tags: N-terminal GST; dsDNA, one strand shown
# T9 sequence: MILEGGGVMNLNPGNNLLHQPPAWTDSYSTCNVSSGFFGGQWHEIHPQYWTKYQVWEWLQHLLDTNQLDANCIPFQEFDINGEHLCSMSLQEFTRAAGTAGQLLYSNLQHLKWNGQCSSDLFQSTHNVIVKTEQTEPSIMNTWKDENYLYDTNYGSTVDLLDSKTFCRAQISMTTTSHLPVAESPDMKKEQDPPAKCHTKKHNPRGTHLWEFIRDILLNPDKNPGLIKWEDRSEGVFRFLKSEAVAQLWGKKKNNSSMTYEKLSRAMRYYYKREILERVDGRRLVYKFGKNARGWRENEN
# Procedure, shortened: as §1
# ELK4 = biological target: T10, ELK4 (Homo sapiens, UniProt P28324-2 1-405); details: protein: recombinant; tags: N-terminal GST; dsDNA, one strand shown
# T10 sequence: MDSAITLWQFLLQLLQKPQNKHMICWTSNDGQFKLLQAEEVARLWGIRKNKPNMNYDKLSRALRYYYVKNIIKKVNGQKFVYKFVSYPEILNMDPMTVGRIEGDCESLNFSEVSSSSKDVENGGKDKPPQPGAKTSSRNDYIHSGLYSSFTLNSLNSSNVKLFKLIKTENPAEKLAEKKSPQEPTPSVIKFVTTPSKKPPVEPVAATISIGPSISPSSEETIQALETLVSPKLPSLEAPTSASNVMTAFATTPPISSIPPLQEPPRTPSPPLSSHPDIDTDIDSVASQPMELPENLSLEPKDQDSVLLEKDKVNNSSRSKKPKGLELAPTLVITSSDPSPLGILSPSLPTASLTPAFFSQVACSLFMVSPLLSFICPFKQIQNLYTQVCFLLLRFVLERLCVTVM
# Procedure, shortened: as §1
# CRX = CRX (Homo sapiens, UniProt O43186 1-299); details: protein: recombinant; tags: N-terminal GST; dsDNA, one strand shown
# Sequence of CRX (O43186 whole entry): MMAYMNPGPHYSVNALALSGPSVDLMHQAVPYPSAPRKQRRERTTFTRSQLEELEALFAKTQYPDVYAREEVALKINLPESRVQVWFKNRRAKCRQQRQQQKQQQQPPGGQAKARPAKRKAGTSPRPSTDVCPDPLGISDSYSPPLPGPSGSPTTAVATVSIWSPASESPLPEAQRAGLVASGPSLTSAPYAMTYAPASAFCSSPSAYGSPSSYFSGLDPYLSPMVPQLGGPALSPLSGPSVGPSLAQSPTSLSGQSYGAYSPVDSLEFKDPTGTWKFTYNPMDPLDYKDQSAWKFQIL
# Procedure, shortened: as §1
sequence,measurement,setting,value
AACCGA,binding signal,ELK1,"1.02 fold enrichment (6-mer frequency, TF over GST control)"
same,binding signal,ELF1,"1.04 fold enrichment (6-mer frequency, TF over GST control)"
same,binding signal,SPIB,"1.03 fold enrichment (6-mer frequency, TF over GST control)"
same,binding signal,ELK3,"1.01 fold enrichment (6-mer frequency, TF over GST control)"
same,binding signal,HSF1,"1.04 fold enrichment (6-mer frequency, TF over GST control)"
same,binding signal,SPIC,"1.09 fold enrichment (6-mer frequency, TF over GST control)"
same,binding signal,ELF4,"1.02 fold enrichment (6-mer frequency, TF over GST control)"
same,binding signal,ETV2,"1.13 fold enrichment (6-mer frequency, TF over GST control)"
same,binding signal,ELF3,"1.04 fold enrichment (6-mer frequency, TF over GST control)"
same,binding signal,ERF,"1 fold enrichment (6-mer frequency, TF over GST control)"
same,binding signal,ETV3L,"1.07 fold enrichment (6-mer frequency, TF over GST control)"
same,binding signal,ETS2,"1.03 fold enrichment (6-mer frequency, TF over GST control)"
GAGAAA,binding signal,HSF1,"1.49 fold enrichment (6-mer frequency, TF over GST control)"
TCCAGC,binding signal,ELK1,"1.03 fold enrichment (6-mer frequency, TF over GST control)"
same,binding signal,EHF,"1.04 fold enrichment (6-mer frequency, TF over GST control)"
same,binding signal,ELK3,"1.07 fold enrichment (6-mer frequency, TF over GST control)"
same,binding signal,HSF1,"1.44 fold enrichment (6-mer frequency, TF over GST control)"
same,binding signal,SPIC,"1.06 fold enrichment (6-mer frequency, TF over GST control)"
same,binding signal,ELK4,"1.17 fold enrichment (6-mer frequency, TF over GST control)"
same,binding signal,CRX,"1.08 fold enrichment (6-mer frequency, TF over GST control)"

# Source: PMC7862700, “An all-to-all approach to the identification of sequence-specific readers for epigenetic DNA modifications on cytosine”
